Source: PubChem
FAS-TE inh = FAS thioesterase (human) inhibition; 360,000 tested, 0.67% active; P49327; inhibition, % at 15 µM; recombinant FAS-TE, OMFH fluorogenic substrate, fluorescence endpoint;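 active = compounds whose normalised, plate-corrected inhibition of enzyme fluorescence in the single-dose primary screen is 50% or more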
KLK7 zymogen act = activators of human kallikrein-7 zymogen. P49862. purified proKLK7, EDANS-DABCYL substrate fluorescence; 100% is mature enzyme control, 0% vehicle. activation, % at 7 µM. 370,000 tested, 0.9% active;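 active = activation above the mean of all tested compounds plus 3 SD, computed per campaign excluding outliers beyond control limits, cut at about 13% in these data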
ADAM17 inh = ADAM17 inhibition, QFRET primary screen. recombinant ADAM17, EDANS/DABCYL FRET peptide cleavage. inhibition, % at 6.95 µM. 370,000 tested, 0.83% active;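 active = inhibition above the mean of compounds lying between control limits plus 3 SD, set per campaign, cut at about 8.5% in these data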
GRIN3A LBD mod = NR3A (human) ligand-binding domain modulation; 340,000 tested, 2.5% active; Tm shift relative to glycine control, % at 25 µM; NR3A LBD differential scanning fluorimetry, Tm shift; 0% = protein alone, 100% = glycine-bound protein;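 active = melting temperature shift of at least 10% of the positive control shift, at one fixed dose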
ADAM10 inh = inhibitors of human ADAM10. recombinant ADAM10, EDANS/DABCYL FRET peptide cleavage, 3 h. inhibition, % at 7 µM. 370,000 tested, 0.62% active. AID 720582;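 active = inhibition above a per-campaign cutoff equal to the mean of compounds falling between control-based bounds plus 3 SD, cut at about 20% in these data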
Numbers stand for hits; 0 = inactive; - = not tested or not shown. Most compounds without a hit are left out; they make up all but 4.6% or so of the library.

SMILES | FAS-TE inh | KLK7 zymogen act | ADAM17 inh | GRIN3A LBD mod | ADAM10 inh
O=C(CCN1C(=O)/C(=C/c2ccc(F)cc2)SC1=S)Nc1cc([N+](=O)[O-])ccc1O | 0 | 0 | 0 | 17.9 | 0
O=C(NCCO)Nc1ccc(Cl)cc1 | 0 | 0 | 0 | 0 | 0
Cc1nn(-c2ccccc2)c(Cl)c1/C=N/NC(=O)c1ccccc1NS(=O)(=O)c1cccs1 | 0 | 0 | 0 | 16 | 0
Cc1cc(C(=O)Nc2ccc(OCc3ccccc3)cc2)c(C)o1 | 0 | 0 | 0 | 18.7 | 0
Cc1[nH]ncc1-c1nc2ccccc2[nH]1 | 0 | 0 | 0 | 0 | 0
CCN(CC)C(=O)Oc1cc(=O)n2c3c(cccc13)CCC2 | 0 | 0 | 0 | 20 | 0
Cc1ccc(NC(=S)Nc2cccc3ccccc23)cc1F | 0 | 0 | 0 | 16 | 0
Cc1cccc(CN2C(=O)N/C(=C/c3ccc(C)s3)C2=O)c1 | 0 | 0 | 0 | 0 | 0
COc1cccc(NC(=O)C2CCN(S(=O)(=O)c3ccc4c(c3)N(C(C)=O)CCO4)CC2)c1 | 0 | 0 | 0 | 18 | 0
COc1ccc(COC(=O)C2CCN(S(=O)(=O)c3ccc(Cl)cc3)CC2)cc1 | 0 | 0 | 0 | 0 | 0
N#Cc1c(NC(=O)CN2C(=O)c3ccccc3C2=O)oc(-c2ccccc2)c1-c1ccccc1 | 0 | 0 | 0 | 17 | 0
O=C(Cc1cn(Cc2cccc(Cl)c2)c2ccccc12)N1CCCCCC1 | 0 | 0 | 0 | 16.5 | 0
COc1ccc2cc(C(=O)NCc3ccco3)c(=O)oc2c1 | 0 | 0 | 0 | 0 | 0
COc1ccc(NC(=S)NNC(=S)Nc2cccc(C(F)(F)F)c2)cc1 | 0 | 0 | 0 | 34 | 0
CCOc1ccc(NC(=O)/C=C/c2ccccc2)c([N+](=O)[O-])c1 | 0 | 0 | 0 | 15 | 0
CCOC(=O)CC[C@H]1CC[C@]2(CCCN(C3CCCCC3)C2)O1 | - | 0 | 0 | - | 0
Cc1cccc(C(=O)Nc2ccc(NC(=O)c3ccccc3)cc2)c1 | 0 | 0 | 0 | 0 | 0
Cc1cccc(C(=O)Nc2ccc(C(=O)/C=C/c3ccncc3)cc2)c1 | 0 | 0 | 0 | 16 | 0
C[C@@H]1ON(C)[C@H]2C[C@H]3c4[nH]c5c(-c6ccccc6F)cccc5c4CCN3C[C@@H]12 | - | 0 | 0 | - | 0
CSc1nnc(-c2cccn(Cc3cccc(Cl)c3)c2=O)o1 | 0 | 0 | 0 | 0 | 0
O=S(=O)(Nc1nc2ccccc2nc1Nc1ccc2c(c1)OCCO2)c1cccs1 | 0 | 0 | 0 | 13 | 0
O=C(Nc1ccc(Cl)c(Cl)c1)Nc1ccc(Br)cc1F | 0 | 0 | 0 | 40 | 0
O=C(NC1=NCCS1)c1sc2cc(Cl)cc(Cl)c2c1Cl | 0 | 0 | 0 | 20.1 | 0
CC(=O)CC[C@H]1CC[C@]2(CCCN(S(=O)(=O)c3ccccc3)C2)O1 | - | 0 | 0 | - | 0
O=C1N=c2ccccc2=C1c1sc(Nc2cccc(O)c2)nc1O | 0 | 0 | 0 | 25.2 | 0
SMILES | FAS-TE inh | KLK7 zymogen act | ADAM17 inh | GRIN3A LBD mod | ADAM10 inh
CCN(CC)CCNc1c2c(c(C#N)c3nc4ccccc4n13)CCCC2 | 0 | 0 | 0 | 0 | 0
O=C(COc1ccc(/C=N/NS(=O)(=O)c2ccccc2)cc1)NCc1ccccc1 | 0 | 0 | 0 | 0 | 0
CC(=O)c1ccc(NCC(=O)N2CCN(c3ccccc3)CC2)cc1 | 0 | 0 | 0 | 0 | 0
COc1ccccc1C(=O)Nc1cc(Cl)ccc1O | 0 | 0 | 0 | 11 | 0
CCCCN(C)C(=O)C1CCN(S(=O)(=O)c2ccc3[nH]c(=O)oc3c2)CC1 | - | 0 | 0 | - | 0
C=CCN(Cc1ccccc1)C(C#CC(=C)C)Cc1ccccc1 (stereo unspecified) | - | 0 | 0 | - | 0
O=[N+]([O-])c1ccc(OC[C@@H](O)CN2CCC(C(O)(c3ccccc3)c3ccccc3)CC2)c(Cl)c1 | - | 0 | 0 | - | 0
COc1ccc(C2CCC3(CCC(=O)N3CCO)CC2)cc1 (stereo unspecified) | - | 0 | 0 | - | 0
COC(=O)[C@]12C[C@H](CC(=O)NCc3cccs3)C(=O)N(Cc3ccc(Cl)cc3Cl)C1=C[C@H](COCc1ccccc1)O[C@@H]2C | - | 0 | 0 | - | 0
COc1ccc(NC(=O)Nc2ccc(Br)c(C)c2)cc1 | 0 | 0 | 0 | 25 | 0
CCn1c(SCC(=O)NN=Cc2ccc(C(=O)O)cc2)nc2ccccc21 | - | 0 | 0 | - | 0
C#CCN(C[C@@H]1[C@@H](OC(=O)NC2CC2)[C@@H](OC(=O)NC2CC2)Cn2c(=O)n(CCCCCC)c(=O)n21)S(=O)(=O)c1ccc(C)cc1 | 0 | 0 | 0 | - | 0
Cc1cnc(C(=O)OCC(=O)Nc2ccccc2[N+](=O)[O-])cn1 | 0 | 0 | 0 | 11.2 | 0
Cn1cnc([N+](=O)[O-])c1S(=O)(=O)Oc1ccc(Cl)cc1 | 52 | 0 | 0 | 0 | 0
Cc1cnc(NC(=O)c2cc3c(s2)CCCC3)s1 | 0 | 0 | 0 | 22.8 | 0
NNC(=S)Nc1ccc(S(=O)(=O)N2CCOCC2)cc1 | 0 | 0 | 0 | 0 | 0
O=C(COc1ccc2c(c1)OCO2)Nc1ccc2c(c1)oc1ccccc12 | 0 | 0 | 0 | 0 | 0
C/C(=N\Nc1ccc([N+](=O)[O-])cc1)c1ccc(O)cc1 | 0 | 0 | 0 | 22.8 | 0
Cc1cc(NC(=O)/C=C/c2cccc(Cl)c2)n(-c2nc3ccccc3[nH]2)n1 | 0 | 0 | 0 | 10.7 | 0
NC(=O)c1cc([N+](=O)[O-])ccc1NCc1cccc2ccccc12 | 0 | 0 | 0 | 0 | 0
COc1ccc(OC)c(NC(=O)c2cc3oc4ccccc4c3cc2O)c1 | 0 | 0 | 0 | 130 | 0
COc1cccc(N)c1 | - | 0 | 0 | - | 0
Cc1ccc(-c2cc(C(=O)NN=Cc3ccc(-c4ccccc4)cc3)[nH]n2)cc1 | - | 0 | 0 | - | 0
O=C(CN1C(=O)c2cccc3cccc1c23)NCC1CCCO1 (stereo unspecified) | 0 | 0 | 0 | 16 | 0
O=c1[nH]c2ccc(Br)cc2o1 | 0 | 0 | 0 | 11 | 0
SMILES | FAS-TE inh | KLK7 zymogen act | ADAM17 inh | GRIN3A LBD mod | ADAM10 inh
O=C(NCc1cccc(F)c1)c1cccc2c1C(=O)c1ccc(N3CCCC3)cc1S2(=O)=O | 0 | - | - | 0 | -
O=c1c2ccc(Cl)cc2nc2n1CC/C2=C\c1cccc(O)c1 | 0 | 0 | 0 | 23 | 0
CCOC(=O)NN1C(=O)c2ccccc2NC1c1cccnc1 (stereo unspecified) | 0 | 0 | 0 | 0 | 0
Cc1[nH]n(-c2ccccc2)c(=O)c1C=Nc1ccc(S(N)(=O)=O)cc1 | 0 | 0 | 0 | 0 | 0
O=C(Cc1ccccc1)NC1CCN(C(=O)c2ccc([N+](=O)[O-])cc2)CC1 | 0 | 0 | 0 | 0 | 0
Cc1ccc(-c2nc3cc(NS(=O)(=O)c4ccc(C)cc4)ccc3o2)cc1 | 0 | 0 | 0 | 12 | 0
COc1ccc(C(=O)Nc2ccc(OCc3ccccc3)cc2)cc1[N+](=O)[O-] | 0 | 0 | 0 | 34 | 0
CCOc1ccc(S(=O)(=O)N2c3ccccc3CC2C)cc1 (stereo unspecified) | 0 | 0 | 0 | 14 | 0
CCCN1C(=O)/C(=C/c2ccco2)SC1=Nc1ccc(OC)cc1 | 0 | - | - | 21 | -
